For ten compounds, growth inhibition results are on record in PubChem BioAssay (NCI).

This is part of a sample that, as a whole, favours compounds with a hit. Of some 79,000 tested, about 15% had one in any assay. Unmarked numbers belong to inactive results. Calls of active or inactive are those of the source. Cut-off read from the data, not from the text of the source: active = growth inhibition above about 70%; inactive = the rest.

A short description of assay [1]: NCI Yeast Anticancer Drug Screen. Data for the rad50 strain (AID 155).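 Note: 0% = growth of vehicle-only cultures of the same strain.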 The settings on record: S. cerevisiae rad50 strain growth inhibition, active compounds read high. The procedure, abridged:
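A DNA repair-deficient yeast mutant serves as the test organism; compound-induced growth inhibition is calculated against vehicle-treated cells.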

Assay [2] can be described thus: NCI Yeast Anticancer Drug Screen. Data for the mec2-1 strain (AID 157). The settings on record: S. cerevisiae mec2-1 strain, active compounds read high. The procedure, abridged:
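Mutant yeast (mec2-1) grown with compound; growth inhibition relative to vehicle control reported.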

Assay [3] in a line: NCI Yeast Anticancer Drug Screen. Data for the sgs1 mgt1 strain (AID 161).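 Note: 0% = growth of cultures given vehicle only.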 The settings on record: S. cerevisiae sgs1 mgt1 strain, active compounds read high. The essentials: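 Yeast cells carrying a defined DNA-repair defect were exposed to test compounds. Growth inhibition was measured relative to vehicle-treated controls.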
The nature of assay [4]: NCI Yeast Anticancer Drug Screen. Data for the cln2 rad14 strain (AID 165).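 Note: 0% = growth equal to vehicle treated cultures.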 The settings on record: S. cerevisiae cln2 rad14 strain, active compounds read high. The procedure, abridged:
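Readout is yeast growth inhibition versus vehicle-treated controls, using a strain with cln2 and rad14 alterations exposed to compound.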

Assay [5] in a line: NCI Yeast Anticancer Drug Screen. Data for the bub3 strain (AID 167). As to conditions: S. cerevisiae bub3 mutant strain, active compounds read high. The essentials:
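Inhibition values come from growth of compound-treated mutant yeast normalised to vehicle-treated controls.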

Assay [6] is described as follows: NCI Yeast Anticancer Drug Screen. Data for the mlh1 rad18 strain (AID 175). The settings on record: S. cerevisiae mlh1 rad18 strain growth inhibition, active compounds read high. The procedure, abridged:
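Genetically defined yeast (DNA repair-deficient) exposed to compounds; growth inhibition determined relative to vehicle.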

Setting [7] is: at 5.0 µM (retest, dose inferred, filed as 0.5).
The mark [8] stands for this setting: at 50.0 µM (retest, dose inferred, filed as 5.0).

Take `O=C(C(=O)c1ccncc1)c1ccccc1`: the growth inhibition in assay [1] (setting [7]) is -148%; in assay [1] (setting [8]) it was -127%; in assay [1] (at 50.0 µM), 7.6%; in assay [2] (setting [7]), -52%; in assay [2] (setting [8]), -55%; in assay [2] (at 50.0 µM), 23.1%. Further, the growth inhibition in assay [3] (setting [7]) was -58%; in assay [3] (setting [8]) it was -63%; in assay [3] (at 50.0 µM) it was -5.6%; in assay [4] (setting [7]) it was -59%; in assay [4] (setting [8]) it was -59%; in assay [4] (at 50.0 µM), 34%. In addition, the growth inhibition in assay [5] (setting [7]) is -64%; in assay [5] (setting [8]), -83%; in assay [5] (at 50.0 µM), -12.2%; in assay [6] (setting [7]), -117%; in assay [6] (setting [8]), -114%; in assay [6] (at 50.0 µM), -14.6%.

For the compound `CC(C)(C)CC(C)(C)c1ccc(O)c(O)c1`, the growth inhibition is 96% (active) in assay [1] (setting [7]); 99% (active) in assay [1] (setting [8]); 93.3% (active) in assay [1] (at 50.0 µM); 100% (active) in assay [2] (setting [7]); 99% (active) in assay [2] (setting [8]); 94.2% (active) in assay [2] (at 50.0 µM). The growth inhibition in assay [3] (setting [7]) is 98% (active); in assay [3] (setting [8]), 99% (active); in assay [3] (at 50.0 µM) it was 94.5% (active); in assay [4] (setting [7]) it was 55%; in assay [4] (setting [8]) it was 99% (active); in assay [4] (at 50.0 µM), 92.3% (active). The growth inhibition is 86% (active) in assay [5] (setting [7]); 98% (active) in assay [5] (setting [8]); 93.3% (active) in assay [5] (at 50.0 µM); 100% (active) in assay [6] (setting [7]); 99% (active) in assay [6] (setting [8]); 93.2% (active) in assay [6] (at 50.0 µM).

For the compound `ClCc1nnc2n1-c1ccc(Cl)cc1SC2`, the growth inhibition in assay [1] (setting [7]) is 3%; in assay [1] (setting [8]), 68%; in assay [1] (at 50.0 µM), 12.4%; in assay [2] (setting [7]), 0%; in assay [2] (setting [8]), 64%; in assay [2] (at 50.0 µM) it was 25.9%. For the same compound, the growth inhibition in assay [3] (setting [7]) is -21%; in assay [3] (setting [8]) it was 66%; in assay [3] (at 50.0 µM), 35.3%; in assay [4] (setting [7]), 13%; in assay [4] (setting [8]) it was 88% (active); in assay [4] (at 50.0 µM), 6.15%. The growth inhibition in assay [5] (setting [7]) is 3%; in assay [5] (setting [8]), 92% (active); in assay [5] (at 50.0 µM) it was 20.9%; in assay [6] (setting [7]), -20%; in assay [6] (setting [8]) it was 87% (active); in assay [6] (at 50.0 µM) it was 24.1%.

`CC(C)(C)C1=NC(=S)SC2=NC(=O)C3(NN21)c1ccccc1-c1ccccc13`: the growth inhibition in assay [1] (setting [7]) is 6%; in assay [1] (setting [8]), 86% (active); in assay [1] (at 50.0 µM), 90.9% (active); in assay [2] (setting [7]), -6%; in assay [2] (setting [8]) it was 53%; in assay [2] (at 50.0 µM) it was 74.3% (active). The growth inhibition was 5% in assay [3] (setting [7]); 78% (active) in assay [3] (setting [8]); 86.6% (active) in assay [3] (at 50.0 µM); -10% in assay [4] (setting [7]); 45% in assay [4] (setting [8]); 63% in assay [4] (at 50.0 µM). Also, the growth inhibition in assay [5] (setting [7]) was -11%; in assay [5] (setting [8]) it was 72% (active); in assay [5] (at 50.0 µM), 91% (active); in assay [6] (setting [7]), 6%; in assay [6] (setting [8]), 77% (active); in assay [6] (at 50.0 µM), 94.9% (active).

`CC(=O)/C=C1\C(=O)Nc2ccccc21`: the growth inhibition in assay [1] (setting [7]) was 20%; in assay [1] (setting [8]) it was 97% (active); in assay [1] (at 50.0 µM), 85.1% (active); in assay [2] (setting [7]), 10%; in assay [2] (setting [8]), 100% (active); in assay [2] (at 50.0 µM), 91.6% (active). The growth inhibition was 16% in assay [3] (setting [7]); 92% (active) in assay [3] (setting [8]); 91.7% (active) in assay [3] (at 50.0 µM); 26% in assay [4] (setting [7]); 95% (active) in assay [4] (setting [8]); 32.9% in assay [4] (at 50.0 µM). Also, the growth inhibition in assay [5] (setting [7]) is 12%; in assay [5] (setting [8]), 99% (active); in assay [5] (at 50.0 µM), 87.7% (active); in assay [6] (setting [7]) it was 14%; in assay [6] (setting [8]), 99% (active); in assay [6] (at 50.0 µM) it was 78.7% (active).

Regarding `CC[N+]1(C)CCC(O)(/C=C/c2ccccc2)C(C(=O)/C=C/c2ccccc2)C1` (stereo not given), the growth inhibition is 7% in assay [1] (setting [7]); 98% (active) in assay [1] (setting [8]); 99.3% (active) in assay [1] (at 50.0 µM); 11% in assay [2] (setting [7]); 99% (active) in assay [2] (setting [8]); 99.7% (active) in assay [2] (at 50.0 µM). In addition, the growth inhibition is 12% in assay [3] (setting [7]); 54% in assay [3] (setting [8]); 99.2% (active) in assay [3] (at 50.0 µM); 8% in assay [4] (setting [7]); 98% (active) in assay [4] (setting [8]); 83% (active) in assay [4] (at 50.0 µM). Also, the growth inhibition was 7% in assay [5] (setting [7]); 99% (active) in assay [5] (setting [8]); 99.3% (active) in assay [5] (at 50.0 µM); 11% in assay [6] (setting [7]); 99% (active) in assay [6] (setting [8]); 99.3% (active) in assay [6] (at 50.0 µM).

On to `Oc1c(Cl)c2ccccc2c2ccccc12`, for which the growth inhibition was -2% in assay [1] (setting [7]); 59% in assay [1] (setting [8]); 98.6% (active) in assay [1] (at 50.0 µM); 56% in assay [2] (setting [7]); 48% in assay [2] (setting [8]); 99.2% (active) in assay [2] (at 50.0 µM). The growth inhibition in assay [3] (setting [7]) is 1%; in assay [3] (setting [8]), 23%; in assay [3] (at 50.0 µM), 99% (active); in assay [4] (setting [7]), -1%; in assay [4] (setting [8]), 24%; in assay [4] (at 50.0 µM) it was 98.5% (active). Besides, the growth inhibition in assay [5] (setting [7]) is 37%; in assay [5] (setting [8]) it was 76% (active); in assay [5] (at 50.0 µM), 93.5% (active); in assay [6] (setting [7]), 8%; in assay [6] (setting [8]) it was 44%; in assay [6] (at 50.0 µM) it was 98.7% (active).

Turning to `O=C(/C=C\c1ccccc1)N1c2ccccc2CC1c1c[nH]c2ccccc12` (stereo not given), the growth inhibition was -10% in assay [1] (setting [7]); 11% in assay [1] (setting [8]); 6.35% in assay [1] (at 50.0 µM); -1% in assay [2] (setting [7]); 17% in assay [2] (setting [8]); -1.7% in assay [2] (at 50.0 µM). For the same compound, the growth inhibition is 4% in assay [3] (setting [7]); 19% in assay [3] (setting [8]); 10.3% in assay [3] (at 50.0 µM); -1% in assay [4] (setting [7]); 1% in assay [4] (setting [8]); 36.9% in assay [4] (at 50.0 µM). Moreover, the growth inhibition in assay [5] (setting [7]) was 20%; in assay [5] (setting [8]), 41%; in assay [5] (at 50.0 µM), -2.1%; in assay [6] (setting [7]) it was 7%; in assay [6] (setting [8]) it was 11%; in assay [6] (at 50.0 µM) it was 12.2%.

As for `CCN(CC)CCNc1ccc2nnn3c4ccc([N+](=O)[O-])cc4c(=O)c1c23`, the growth inhibition was 16% in assay [1] (setting [7]); 35% in assay [1] (setting [8]); 66.5% in assay [1] (at 50.0 µM); 1% in assay [2] (setting [7]); 12% in assay [2] (setting [8]); 26% in assay [2] (at 50.0 µM). Further, the growth inhibition in assay [3] (setting [7]) is 5%; in assay [3] (setting [8]), 15%; in assay [3] (at 50.0 µM), 66%; in assay [4] (setting [7]) it was 24%; in assay [4] (setting [8]) it was 27%; in assay [4] (at 50.0 µM), 36.2%. In addition, the growth inhibition is 9% in assay [5] (setting [7]); 35% in assay [5] (setting [8]); 37.9% in assay [5] (at 50.0 µM); 11% in assay [6] (setting [7]); 30% in assay [6] (setting [8]); 76% (active) in assay [6] (at 50.0 µM).

As for `CN(C)CCOc1ccc2c(c1)C(=O)/C(=C\c1ncc([N+](=O)[O-])n1C)C2`, the growth inhibition in assay [1] (setting [7]) is 31%; in assay [1] (setting [8]) it was 73% (active); in assay [1] (at 50.0 µM) it was 54.1%; in assay [2] (setting [7]), 21%; in assay [2] (setting [8]) it was 89% (active); in assay [2] (at 50.0 µM), 80.3% (active). In addition, the growth inhibition is 21% in assay [3] (setting [7]); 67% in assay [3] (setting [8]); 77.4% (active) in assay [3] (at 50.0 µM); 22% in assay [4] (setting [7]); 46% in assay [4] (setting [8]); 59% in assay [4] (at 50.0 µM). Also, the growth inhibition in assay [5] (setting [7]) is 21%; in assay [5] (setting [8]) it was 95% (active); in assay [5] (at 50.0 µM) it was 34.8%; in assay [6] (setting [7]), 50%; in assay [6] (setting [8]) it was 78% (active); in assay [6] (at 50.0 µM), 80.8% (active).
